Laboratory results taken from PubChem BioAssay (NCI).
Compounds without any hit were thinned out: in the full panel of roughly 83,000, 20% have a hit.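 How to read the values: 0–100, growth inhibition (40 = 60% inhibited); 0, no net growth; -100 to 0, cell death (-40 = 40% of starting cells died; -100 = all dead).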 A number with no mark means an inactive call. Calls of active or inactive are those of the source. The calls were made as follows: active = growth percent below 10; inactive = the rest.

What follows are molecules tested on SK-MEL-28 melanoma (assay: NCI-60 one-dose screen, 48 h (100 = growth as untreated, 0 = no growth, -100 = all killed)). Conditions: 10 µM unless noted.
For `CC[C@]12C=CCN3CC[C@@]4(c5ccc(OC)cc5N(C)[C@H]4[C@@](O)(C(=O)OC)[C@@H]1OC(=O)CCN1CCc4ccccc4C1)[C@@H]32`, the growth was 95%. For `Cc1nc(N)sc1-c1csc(Nc2ccc(C(F)(F)F)cc2)n1`, the growth was 42.1%. `Cn1cc(-c2nnc(N)nc2-c2c[nH]c3ccc(Br)cc23)c2cc(Br)ccc21` gave a growth of 101%. `C#C[C@]1(O)CC[C@H]2[C@@H]3CC=C4c5sc(N(C)c6ccccc6)nc5CC[C@]4(C)[C@H]3CC[C@@]21C` was tested, and the growth was 76.9%. For `NS(=O)(=O)c1ccc(Nc2nc(Nc3ccccc3)nc(N3N=C(c4ccc(Cl)cc4)CC3c3ccc(Cl)cc3)n2)cc1` (stereo not drawn), the growth was 47.1%. `O=C(CCCCCCN1CC(=O)N2[C@@H](c3ccc(Cl)s3)c3[nH]c4ccccc4c3C[C@H]2C1=O)NO` showed a growth of 37.2%. `CCCCc1nc2c(N)nc3ccccc3c2n1Cc1cccc(CN)c1` gave a growth of 59.4%. `N#C/C(=C\c1ccc(-c2ccc(Cl)c(Cl)c2)o1)C(=O)Nc1ncc(Cc2ccc(Cl)cc2)s1` gave a growth of 18.2%. With `O=C(Nc1ccc(Cl)c(C(F)(F)F)c1)Nc1ccc2oc(=O)ccc2c1` the growth was 66.7%. `COc1ccc2[nH]cc(/C=N/Nc3ccnc4cc(Cl)ccc34)c2c1` was tested, and the growth was -100% (active). Work on `O=C1Nc2ccccc2/C1=C/c1ccc(OCC(=O)c2ccccc2)cc1` yielded a growth of 100%. `NS(=O)(=O)c1nnc(/N=C/c2c(O)[nH]c3ccccc23)s1` gave a growth of 114%. With `COc1cc(/C=C2/C(=O)Nc3ccc(Cl)cc32)ccc1OCc1ccc(Cl)cc1` the growth was 103%.
